Experimental findings from the supplement of paper PMC6089552 are described below.

Molecules are shown by their SMILES. Among all 3,200 compounds or so, about 300 (9.4%) showed activity. The sample holds actives, similar compounds and a random draw of the others, so the mix is not that of the screen.

The assay concerns A673/TR/shEF. In words: cell viability (LOESS-normalised, relative to median of negative controls) (log2 ratio); higher = more viable cells (less compound effect), active = hit call of the paper (over 3 MAD below the median). The following applies: treatment time: 72 h. An outline of the steps:
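A673/TR/shEF Ewing sarcoma cells were plated at 1,500 per well in 384-well plates and cultured with or without doxycycline, added 24 h before compounds, to induce EWS-FLI1 shRNA knockdown. Library compounds at two or more concentrations, alongside DMSO controls, were applied for three days. Cell viability was measured by CellTiter-Glo luminescence on an Envision reader. Readings were LOESS-corrected per plate, divided by the median of negative controls and log2-transformed, and hits were wells lying at least three median absolute deviations from the median of all screened wells.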

The mark [1] stands for this setting: 0.25 µM, library screen: screen1, EWS-FLI1 expression: high (no doxycycline).
Setting [2] is: 0.25 µM, library screen: screen1, EWS-FLI1 expression: low (doxycycline-induced shRNA knockdown).
Setting [3] is: 2.5 µM, library screen: screen1, EWS-FLI1 expression: high (no doxycycline).
The mark [4] stands for this setting: 2.5 µM, library screen: screen1, EWS-FLI1 expression: low (doxycycline-induced shRNA knockdown).
[5] abbreviates: 0.103 µM, library screen: screen3, EWS-FLI1 expression: high (no doxycycline).
[6] abbreviates: 0.103 µM, library screen: screen3, EWS-FLI1 expression: low (doxycycline-induced shRNA knockdown).
Where [7] appears, read: 0.308 µM, library screen: screen3, EWS-FLI1 expression: high (no doxycycline).
Setting [8] is: 0.308 µM, library screen: screen3, EWS-FLI1 expression: low (doxycycline-induced shRNA knockdown).
The mark [9] stands for this setting: 0.926 µM, library screen: screen3, EWS-FLI1 expression: high (no doxycycline).
Setting [10] is: 0.926 µM, library screen: screen3, EWS-FLI1 expression: low (doxycycline-induced shRNA knockdown).
Setting [11] is: 2.8 µM, library screen: screen3, EWS-FLI1 expression: high (no doxycycline).
[12] abbreviates: 2.8 µM, library screen: screen3, EWS-FLI1 expression: low (doxycycline-induced shRNA knockdown).
The mark [13] stands for this setting: 8.3 µM, library screen: screen3, EWS-FLI1 expression: high (no doxycycline).
Setting [14] is: 8.3 µM, library screen: screen3, EWS-FLI1 expression: low (doxycycline-induced shRNA knockdown).
[15] abbreviates: 25 µM, library screen: screen3, EWS-FLI1 expression: high (no doxycycline).
Where [16] appears, read: 25 µM, library screen: screen3, EWS-FLI1 expression: low (doxycycline-induced shRNA knockdown).

For `CSCCC(NC=O)C(=O)NC(CC(C)C)C(=O)NC(Cc1ccccc1)C(=O)O` (stereo not given), the “cell viability (log2)” value runs as follows: under setting [1], 0.0125 (inactive); under setting [2], 0.0891 (inactive); under setting [3], 0.0974 (inactive); under setting [4], 0.0808 (inactive).

Take `Cn1cncc1[C@@](N)(c1ccc(Cl)cc1)c1ccc2c(c1)c(-c1cccc(Cl)c1)cc(=O)n2C`: the “cell viability (log2)” value is -0.139 (inactive) under setting [5]; -0.0373 (inactive) under setting [6]; -0.29 (active) under setting [7]; -0.0603 (inactive) under setting [8]; -0.324 (active) under setting [9]; -0.0604 (inactive) under setting [10]. The “cell viability (log2)” value reads like this: under setting [11], -0.403 (active); under setting [12], -0.128 (active); under setting [13], -0.472 (active); under setting [14], -0.135 (active); under setting [15], -0.511 (active); under setting [16], -0.303 (active).

As to `COc1ccccc1C1NC(=S)NC(C)=C1C(=O)Nc1cccc(Cl)c1` (stereo not given), the “cell viability (log2)” value is 0.0961 (inactive) under setting [1], 0.101 (inactive) under setting [2], 0.0795 (inactive) under setting [3] and 0.0861 (inactive) under setting [4].

On to `O=C(O)C(O)C(O)(Cc1ccc(O)cc1)C(=O)O` (stereo not given), for which the “cell viability (log2)” value was 0.147 (inactive) under setting [1], 0.0709 (inactive) under setting [2], 0.147 (inactive) under setting [3] and 0.089 (inactive) under setting [4].

Turning to `C[C@@H]1CC[C@@]2(OC1)O[C@H]1C[C@H]3[C@@H]4CC[C@H]5C[C@@H](O)CC[C@]5(C)[C@H]4C[C@@H](O)[C@]3(C)[C@H]1[C@@H]2C`, the “cell viability (log2)” value by setting is: under setting [1], 0.0822 (inactive); under setting [2], 0.0668 (inactive); under setting [3], 0.111 (inactive); under setting [4], 0.136 (inactive).

As to `COc1ccccc1C=CC(=O)O`, the “cell viability (log2)” value under setting [1] was 0.0113 (inactive), the “cell viability (log2)” value under setting [2] is -0.0457 (inactive), the “cell viability (log2)” value under setting [3] is 0.102 (inactive) and the “cell viability (log2)” value under setting [4] is 0.0515 (inactive).

In the case of `O=C1C=CC(=C(c2ccc(O)cc2)c2ccc(O)cc2)C=C1`, the “cell viability (log2)” value runs as follows: under setting [1], 0.083 (inactive); under setting [2], 0.0465 (inactive); under setting [3], 0.0975 (inactive); under setting [4], 0.0767 (inactive).

On to `CN(C)c1ccc(C(=C2C=CC(=[N+](C)C)C=C2)c2ccc(N(C)C)cc2)cc1`, for which the “cell viability (log2)” value is, setting by setting: under setting [5], 0.0956 (inactive); under setting [6], -0.0594 (inactive); under setting [1], 0.105 (inactive); under setting [2], 0.00922 (inactive); under setting [7], 0.0542 (inactive); under setting [8], 0.0588 (inactive). The “cell viability (log2)” value by setting is: under setting [9], 0.098 (inactive); under setting [10], 0.0226 (inactive); under setting [3], 0.0691 (inactive); under setting [4], 0.106 (inactive); under setting [11], -0.295 (active); under setting [12], -0.547 (active). In addition, the “cell viability (log2)” value under setting [13] is -2.54 (active), the “cell viability (log2)” value under setting [14] was -1.19 (active), the “cell viability (log2)” value under setting [15] was -4.26 (active) and the “cell viability (log2)” value under setting [16] is -1.87 (active).

For `COc1ccc(-c2cc(=O)c3c(OC)cc(OC)cc3o2)cc1`, the “cell viability (log2)” value under setting [1] is 0.0279 (inactive), the “cell viability (log2)” value under setting [2] is 0.0681 (inactive), the “cell viability (log2)” value under setting [3] is 0.0807 (inactive) and the “cell viability (log2)” value under setting [4] was 0.22 (inactive).

Turning to `CC(=O)Oc1cc(C)c2c(c1C(OC(C)=O)OC(C)=O)Oc1c(c(C)c(OC(C)=O)c3c1C(OC(C)=O)OC3=O)OC2=O` (stereo not given), the “cell viability (log2)” value under setting [1] is 0.0407 (inactive), the “cell viability (log2)” value under setting [2] is 0.0968 (inactive), the “cell viability (log2)” value under setting [3] is 0.0425 (inactive) and the “cell viability (log2)” value under setting [4] is 0.133 (inactive).

On to `CC1(C)CC[C@]2(C)CC[C@]3(C)C(=CC[C@@H]4[C@@]5(C)CC[C@H](O)C(C)(C)[C@@H]5CC[C@]43C)[C@@H]2C1`, for which the “cell viability (log2)” value by setting is: under setting [1], 0.0903 (inactive); under setting [2], 0.0065 (inactive); under setting [3], 0.1 (inactive); under setting [4], 0.118 (inactive).

As to `COC1=C[C@@H](C)[C@@H]2C[C@H]3OC(=O)C[C@H]4C(C)=C(OC)C(=O)[C@H]([C@@]2(C)C1=O)[C@@]34C`, the “cell viability (log2)” value was 0.0742 (inactive) under setting [1], 0.006 (inactive) under setting [2], 0.146 (inactive) under setting [3] and 0.0264 (inactive) under setting [4].

As for `Cc1ccc(C(=O)Nc2ccc(CN3CCN(C)CC3)c(C(F)(F)F)c2)cc1C#Cc1cnc2cccnn12`, the “cell viability (log2)” value under setting [5] is -0.0141 (inactive); the “cell viability (log2)” value under setting [6] is 0.111 (inactive); the “cell viability (log2)” value under setting [7] is -0.0138 (inactive); the “cell viability (log2)” value under setting [8] is 0.169 (inactive); the “cell viability (log2)” value under setting [9] was -0.202 (active); the “cell viability (log2)” value under setting [10] came to 0.218. Moreover, the “cell viability (log2)” value is -0.252 (active) under setting [11]; 0.093 (inactive) under setting [12]; -0.655 (active) under setting [13]; -0.442 (active) under setting [14]; -1.59 (active) under setting [15]; -1.35 (active) under setting [16].

Take `CC(C)c1c(O)ccc2c1CCC1[C@@](C)(C(=O)O)CCC[C@]21C` (stereo not given in full): the “cell viability (log2)” value reads like this: under setting [1], 0.0397 (inactive); under setting [2], 0.152 (inactive); under setting [3], 0.0988 (inactive); under setting [4], 0.234 (inactive).

With `C=C(C)/C=C1/C=CC(=O)C(C)=C1`, the “cell viability (log2)” value was 0.0888 (inactive) under setting [1], 0.0664 (inactive) under setting [2], 0.0231 (inactive) under setting [3] and 0.158 (inactive) under setting [4].

`CCCCOc1ccc(CC(=O)NO)cc1`: the “cell viability (log2)” value by setting is: under setting [1], 0.0397 (inactive); under setting [2], 0.0519 (inactive); under setting [3], 0.124 (inactive); under setting [4], 0.116 (inactive).

On to `CCCOc1ccc2nc(NC(=O)OC)[nH]c2c1`, for which the “cell viability (log2)” value by setting is: under setting [1], 0.0532 (inactive); under setting [2], 0.106 (inactive); under setting [3], -0.659 (active); under setting [4], -0.0137 (inactive).

`CCCSc1ccc2nc(NC(=O)OC)[nH]c2c1`: the “cell viability (log2)” value runs as follows: (0.025 µM, library screen: screen2, EWS-FLI1 expression: high (no doxycycline)) 0.0864 (inactive); (0.025 µM, library screen: screen2, EWS-FLI1 expression: low (doxycycline-induced shRNA knockdown)) 0.0115 (inactive); under setting [5], 0.197 (inactive); under setting [6], -0.0327 (inactive); under setting [1], -0.206 (active); under setting [2], -0.0499 (inactive). Also, the “cell viability (log2)” value was 0.0348 (inactive) (0.25 µM, library screen: screen2, EWS-FLI1 expression: high (no doxycycline)); 0.051 (inactive) (0.25 µM, library screen: screen2, EWS-FLI1 expression: low (doxycycline-induced shRNA knockdown)); 0.0506 (inactive) under setting [7]; 0.123 (inactive) under setting [8]; 0.0609 (inactive) under setting [9]; 0.0788 (inactive) under setting [10]. The “cell viability (log2)” value under setting [3] was -1.99 (active); the “cell viability (log2)” value under setting [4] was -1.04 (active); the “cell viability (log2)” value (2.5 µM, library screen: screen2, EWS-FLI1 expression: high (no doxycycline)) is 0.158 (inactive); the “cell viability (log2)” value (2.5 µM, library screen: screen2, EWS-FLI1 expression: low (doxycycline-induced shRNA knockdown)) was 0.0631 (inactive); the “cell viability (log2)” value under setting [11] is -0.524 (active); the “cell viability (log2)” value under setting [12] is 0.00738 (inactive). Also, the “cell viability (log2)” value was -1.81 (active) under setting [13]; -0.886 (active) under setting [14]; -1.74 (active) (25 µM, library screen: screen2, EWS-FLI1 expression: high (no doxycycline)); -0.157 (active) (25 µM, library screen: screen2, EWS-FLI1 expression: low (doxycycline-induced shRNA knockdown)); -2.99 (active) under setting [15]; -1.16 (active) under setting [16].
